Screening data as filed in PubChem.
Only some compounds are listed: those with a hit (about 11% of all), similar ones and a draw of the others.
G9a inh: qHTS Assay for Inhibitors of Histone Lysine Methyltransferase G9a; AID 504332, 2011; Potency, µM (series often up to 102 µM), for the others: at the top dose activity, negative = inhibition, usual class: inhibitors; hit rate 8.8% among 350,000; G9a H3K9 monomethylation, AlphaScreen, 2 h; Histone-lysine N-methyltransferase EHMT2 (Homo sapiens), Q96KQ7; also: % is scaled to controls: 0 for no effect and ±100 for the full control effect; nearly all actives have a fitted effect of over 75% in size
Target sequence (Q96KQ7 913-1193 limits assumed): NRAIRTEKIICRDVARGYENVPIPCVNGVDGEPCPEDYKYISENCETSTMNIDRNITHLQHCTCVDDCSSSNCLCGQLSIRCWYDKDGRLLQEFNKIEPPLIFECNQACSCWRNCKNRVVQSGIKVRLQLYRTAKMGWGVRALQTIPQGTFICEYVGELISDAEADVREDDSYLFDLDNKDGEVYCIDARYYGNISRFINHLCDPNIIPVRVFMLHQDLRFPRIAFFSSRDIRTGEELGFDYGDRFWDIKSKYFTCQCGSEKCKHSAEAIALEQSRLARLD
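G9a (20 nM) was preincubated 15 min with compound, then reacted 2 h at room temperature with 500 nM biotin-H3K9 peptide and 20 µM SAM. Monomethyl-H3K9 detected by AlphaScreen using anti-H3K9me1 antibody.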
PLK1 PBD block: qHTS for Inhibitors of PLK1-PDB (polo-like kinase 1 - polo-box domain): Primary Screen. Serine/threonine-protein kinase PLK1 (Homo sapiens), P53350. Plk1 PBD binding of FITC phosphopeptide, fluorescence polarization. Potency, µM, for inactives: max response, negative = inhibition, most hits filed as inhibitors. hit rate 2.8% among 360,000. AID 720504, 2013; also: series mostly up to about 57 µM; % is scaled to controls: 0 for no effect and ±100 for the full control effect; nearly all actives have a fitted effect of over 65% in size
BAZ2B inh: qHTS Assay for Inhibitors of BAZ2B | Bromodomain adjacent to zinc finger domain protein 2B (Homo sapiens), Q9UIF8 | AlphaScreen BAZ2B-H3K14Ac peptide displacement | Potency, µM (titrated, usually from 114 µM), inactives show top-dose activity change, negative = inhibition, actives largely listed as inhibitors | hit rate 4.4% among 360,000 | AID 504333, 2011; also: % is scaled to controls: 0 for no effect and ±100 for the full control effect; nearly all actives have a fitted effect of over 60% in size
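AlphaScreen displacement of biotin-H3(5-23)K14Ac peptide (50 nM final) from BAZ2B (50 nM final) in PBS pH 7.4, 0.01% Tween-20; complex preformed 30 min RT, then compounds (top 110 uM) 30 min RT, beads 20 min dark.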
HP1b chromo inh: HTS for Inhibitors of HP1-beta Chromodomain Interactions with Methylated Histone Tails. AlphaScreen HP1-beta / biotin-H3K9me3 peptide binding. Potency, µM (titrated, usually from 114 µM), inactives show at the highest dose activity change, negative = inhibition, usual class: inhibitors. hit rate 0.56% among 390,000; also: nearly all actives have a fitted effect of over 70% in size
Target sequence (P83916 whole entry, looked up): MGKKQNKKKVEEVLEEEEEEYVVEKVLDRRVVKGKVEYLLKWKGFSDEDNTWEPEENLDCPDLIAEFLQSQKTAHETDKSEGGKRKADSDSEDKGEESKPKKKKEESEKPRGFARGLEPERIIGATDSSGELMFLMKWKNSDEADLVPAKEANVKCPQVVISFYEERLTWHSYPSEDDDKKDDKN
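Compound inhibition of the preformed complex between 50 nM HP1-beta and 50 nM biotinylated H3K9me3 peptide was read by AlphaScreen. Buffer was PBS pH 7.4 with 0.01% Tween-20. Incubations ran 30 min at room temperature, with 10 ug/mL donor/acceptor beads.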
VDR inh: Inhibitors of the vitamin D receptor (VDR): qHTS. AID 504847, 2011. hit rate 0.93% among 400,000. Potency, µM, for inactives: max response, negative = inhibition, usual class: inhibitors. VDR-SRC2-3 peptide fluorescence polarization, 2 h; also: % is scaled to controls: 0 for no effect and ±100 for the full control effect
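Measured by FP: displacement of SRC2-3 coactivator peptide from VDR by library compounds, following a two-hour ambient incubation.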
JMJD2A Tudor: qHTS Assay for Inhibitors of JMJD2A-Tudor Domain. Lysine-specific demethylase 4A (Homo sapiens), O75164. AlphaScreen JMJD2A-Tudor / H3K4me3 peptide binding. Potency, µM (titrated, usually from 114 µM), for the others: at the highest dose activity change, negative = inhibition, most hits filed as inhibitors. hit rate 4.4% among 390,000. AID 504339, 2011; also: % is scaled to controls: 0 for no effect and ±100 for the full control effect; nearly all actives have a fitted effect of over 50% in size
The depositor's hits bear a star; u = inconclusive; x = no result given; [ ] = remark or other dose. Calls follow the shape of the dose curve; as a rule, active = well fitted curve in the direction sought with a large enough effect; inconclusive = small, poorly fitted or top-dose-only effect, or another doubt; inactive = no such curve, though single readings can be large; an effect the other way counts as inactive or inconclusive. Potency is read from the fitted curve at half-maximal effect.

SMILES	G9a inh	PLK1 PBD block	BAZ2B inh	HP1b chromo inh	VDR inh	JMJD2A Tudor
CCc1ccccc1Nc1nc(N)nc(CSCC(=O)c2cc(C)n(C)c2C)n1	u	-13.2%	56.2µM*	-13.9%	-0.6%	u
O=C(OCC1OC(n2ncc(=O)[nH]c2=O)C(OC(=O)c2ccccc2)C1OC(=O)c1ccccc1)c1ccccc1 (stereo not given)	18.1%[12.7 µM]	u	50.1µM*	18.8%	-12.2%	50.1µM*
N#C/C(=C\c1cccs1)C(=O)Nc1nccs1	10.4%[12.7 µM]	u	50.1µM*	-17.5%	u	20µM*
O=S(=O)(Cc1ccccc1)Nc1ccc(Br)cn1	70.8µM*	-10.4%	-14.4%	63.0%	-9.5%	-3.5%
COC(=O)C1(C)NC(c2cccc(C)c2)C2C(=O)N(c3ccc(F)cc3)C(=O)C21 (stereo not given)	16.3%	3.7%	-1.9%	55.0%	2.2%	2.7%
COc1ccc(Cn2c(C(=O)O)c(CNCCc3cc(OC)ccc3OC)c3ccc(C)cc32)cc1	-35.5%[59 µM]	x	50.1µM*	-1.7%	6.3%	u
COc1ccccc1N1CCN(S(=O)(=O)c2ccc([N+](=O)[O-])cc2)CC1	x	-3.6%	x	x	x	x
COCCNc1nnc(SCC(=O)Nc2sc3c(c2C(=O)c2ccccc2)CCCC3)s1	44.7µM*	-17.9%	u	u	-12.0%	u
CCn1c(CCNC(=O)c2ccccc2Cl)n[nH]c1=S	x	-3.2%	3.9%	33.2%	9.8%	39.8µM*
CCOc1ccccc1/C=C/c1nc2ccccc2[nH]c1=O	x	3.77µM*	0.1%	30.9%	u	u
Cc1ccccc1NCc1ccccc1O	39.8µM*	-5.7%	56.2µM*	-3.4%	9.9%	u
COc1ccc(Cn2c(-c3ccc(Br)cc3)c[n+]3ccccc23)cc1	3.5%[59 µM]	-17.8%	-3.3%	18.7%	7.2%	-12.0%
COc1ccc(NC(=O)CSc2nc3nc(C)cc(C)c3c(=O)[nH]2)cc1	-0.8%[0.501 µM]	-22.2%	-9.3%	8.5%[57 µM]	3.7%	-21.0%
O=C(CSc1nnc(-c2cccnc2)n1Cc1ccco1)c1ccccc1	-15.8%[12.7 µM]	-6.8%	-28.8%	24.5%	-15.7%	-19.2%
CC(C)(C)c1cc[n+](CC(=O)Nc2cc(C(F)(F)F)ccc2N2CCOCC2)cc1	7.6%	-5.5%	-9.5%	41.3%	-16.7%	-11.5%[57.1 µM]
COc1ccccc1CN1CCNC(=O)C1CC(=O)NC1CCCCCC1 (stereo not given)	15.8µM*	-4.7%	-25.7%	33.8%	-4.6%	-15.8%
CCc1ccc(C(=O)c2cn(CC(=O)NCCc3ccc(OC)c(OC)c3)c3nc(C)ccc3c2=O)cc1	11.5%[59 µM]	x	0.2%	20.5%	-2.5%	-22.4%
Cc1ccc(C(=O)n2nnc3ccccc32)cc1[N+](=O)[O-]	u	u	2.8%	47.1%	-5.2%	-2.8%[57.1 µM]
Cc1ccc(NC(=O)[C@@H](CC(C)C)NC(=O)[C@@H]2Cc3ccccc3CN2)cc1	u	-18.0%	-19.4%	48.7%	5.7%	-24.7%
CC1Nc2ncnc(N3CCN(c4ccccn4)CC3)c2N(Cc2ccccc2)C1=O (stereo not given)	-50.5%[12.7 µM]	1.1%	-37.3%	31.6%	-19.5%	-30.8%
O=C(NNC(=O)c1cc2cc(Br)ccc2oc1=O)c1ccc(O)cc1O	-3.0%	u	11.2µM*	-0.1%	-13.8%	u
CCc1cc2cccc(C)c2nc1SCC(=O)Nc1cc(C)on1	x	2.0%	7.4%	38.0%	-20.1%	3.5%
Cc1cccc(C(=O)NCC(=O)N2CC(=O)Nc3ccccc32)c1	3.3%	0.5%	-0.8%	26.4%	-11.3%	-6.2%
